# Compounds with a hit are over-represented: about 10% of the library has one in this group of screens.
# JMJD2A Tudor = JMJD2A Tudor domain (human) inhibition; O75164; AlphaScreen JMJD2A-Tudor / H3K4me3 peptide binding; Potency, µM (highest dose often 114 µM), inactives show at the highest dose activity change, negative = inhibition, actives largely listed as inhibitors; 390,000 compounds, 4.4% hits; AID 504339; also: potency is read from the fitted curve at half-maximal effect; % is scaled to controls: 0 for no effect and ±100 for the full control effect; nearly all actives have a fitted effect of over 50% in size
# G9a inh = blocks human histone lysine methyltransferase G9a. Q96KQ7. AID 504332. Potency, µM (doses to about 102 µM), for inactives: top-dose activity, negative = inhibition, hits mostly inhibitors. 350,000 compounds, 8.8% hits. G9a H3K9 monomethylation, AlphaScreen, 2 h; also: potency is read from the fitted curve at half-maximal effect; % is scaled to controls: 0 for no effect and ±100 for the full control effect; nearly all actives have a fitted effect of over 75% in size
#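 Step 1: enzyme (final 20 nM) with compound, 15 min RT. Step 2: substrate peptide 500 nM and SAM 20 uM, 2 h RT. Step 3: anti-H3K9me1 antibody and AlphaScreen beads, 10 min, then plate read.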
# HP1b chromo inh = blocks HP1-beta chromodomain binding to methylated histone tails. Potency, µM (highest dose often 114 µM), inactives show at the top dose activity change, negative = inhibition, usual class: inhibitors. P83916. AID 540317. 390,000 compounds, 0.56% hits. AlphaScreen HP1-beta / biotin-H3K9me3 peptide binding; also: potency is read from the fitted curve at half-maximal effect; nearly all actives have a fitted effect of over 70% in size
#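 Compound inhibition of the preformed complex between 50 nM HP1-beta and 50 nM biotinylated H3K9me3 peptide was read by AlphaScreen. Buffer was PBS pH 7.4 with 0.01% Tween-20. Incubations ran 30 min at room temperature, with 10 ug/mL donor/acceptor beads.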
# CtBP-E1A blk = blocks the CtBP interaction with E1A; AlphaScreen GST-E1A/His-CtBP binding, 1536-well; hits give low values; activity change, % (test concentration not listed); 340,000 compounds, 0.49% hits; AID 651724; in the data active = activity change below about -65%; inconclusive = mostly about -30% to -63%; also: % is scaled to controls: 0 for no effect and ±100 for the full control effect
#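 Steps: dispense buffer (Tris pH 8.0, NaCl 300 mM, TCEP 1 mM, BSA, Tween 20); add 5X protein mix (GST-E1A, His-CtBP, 125 nM each); pin 23 nL compound; 2 h at 37 °C, dark; add 5X beads (50 ug/mL); 1 h; read.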
# BAZ2B block = blocks human BAZ2B; 360,000 compounds, 4.4% hits; AlphaScreen BAZ2B-H3K14Ac peptide displacement; Potency, µM (titrated, usually from 114 µM), for inactives: at the highest dose activity change, negative = inhibition, most hits filed as inhibitors; Q9UIF8; also: potency is read from the fitted curve at half-maximal effect; % is scaled to controls: 0 for no effect and ±100 for the full control effect; nearly all actives have a fitted effect of over 60% in size
# Target sequence (Q9UIF8 whole entry, looked up): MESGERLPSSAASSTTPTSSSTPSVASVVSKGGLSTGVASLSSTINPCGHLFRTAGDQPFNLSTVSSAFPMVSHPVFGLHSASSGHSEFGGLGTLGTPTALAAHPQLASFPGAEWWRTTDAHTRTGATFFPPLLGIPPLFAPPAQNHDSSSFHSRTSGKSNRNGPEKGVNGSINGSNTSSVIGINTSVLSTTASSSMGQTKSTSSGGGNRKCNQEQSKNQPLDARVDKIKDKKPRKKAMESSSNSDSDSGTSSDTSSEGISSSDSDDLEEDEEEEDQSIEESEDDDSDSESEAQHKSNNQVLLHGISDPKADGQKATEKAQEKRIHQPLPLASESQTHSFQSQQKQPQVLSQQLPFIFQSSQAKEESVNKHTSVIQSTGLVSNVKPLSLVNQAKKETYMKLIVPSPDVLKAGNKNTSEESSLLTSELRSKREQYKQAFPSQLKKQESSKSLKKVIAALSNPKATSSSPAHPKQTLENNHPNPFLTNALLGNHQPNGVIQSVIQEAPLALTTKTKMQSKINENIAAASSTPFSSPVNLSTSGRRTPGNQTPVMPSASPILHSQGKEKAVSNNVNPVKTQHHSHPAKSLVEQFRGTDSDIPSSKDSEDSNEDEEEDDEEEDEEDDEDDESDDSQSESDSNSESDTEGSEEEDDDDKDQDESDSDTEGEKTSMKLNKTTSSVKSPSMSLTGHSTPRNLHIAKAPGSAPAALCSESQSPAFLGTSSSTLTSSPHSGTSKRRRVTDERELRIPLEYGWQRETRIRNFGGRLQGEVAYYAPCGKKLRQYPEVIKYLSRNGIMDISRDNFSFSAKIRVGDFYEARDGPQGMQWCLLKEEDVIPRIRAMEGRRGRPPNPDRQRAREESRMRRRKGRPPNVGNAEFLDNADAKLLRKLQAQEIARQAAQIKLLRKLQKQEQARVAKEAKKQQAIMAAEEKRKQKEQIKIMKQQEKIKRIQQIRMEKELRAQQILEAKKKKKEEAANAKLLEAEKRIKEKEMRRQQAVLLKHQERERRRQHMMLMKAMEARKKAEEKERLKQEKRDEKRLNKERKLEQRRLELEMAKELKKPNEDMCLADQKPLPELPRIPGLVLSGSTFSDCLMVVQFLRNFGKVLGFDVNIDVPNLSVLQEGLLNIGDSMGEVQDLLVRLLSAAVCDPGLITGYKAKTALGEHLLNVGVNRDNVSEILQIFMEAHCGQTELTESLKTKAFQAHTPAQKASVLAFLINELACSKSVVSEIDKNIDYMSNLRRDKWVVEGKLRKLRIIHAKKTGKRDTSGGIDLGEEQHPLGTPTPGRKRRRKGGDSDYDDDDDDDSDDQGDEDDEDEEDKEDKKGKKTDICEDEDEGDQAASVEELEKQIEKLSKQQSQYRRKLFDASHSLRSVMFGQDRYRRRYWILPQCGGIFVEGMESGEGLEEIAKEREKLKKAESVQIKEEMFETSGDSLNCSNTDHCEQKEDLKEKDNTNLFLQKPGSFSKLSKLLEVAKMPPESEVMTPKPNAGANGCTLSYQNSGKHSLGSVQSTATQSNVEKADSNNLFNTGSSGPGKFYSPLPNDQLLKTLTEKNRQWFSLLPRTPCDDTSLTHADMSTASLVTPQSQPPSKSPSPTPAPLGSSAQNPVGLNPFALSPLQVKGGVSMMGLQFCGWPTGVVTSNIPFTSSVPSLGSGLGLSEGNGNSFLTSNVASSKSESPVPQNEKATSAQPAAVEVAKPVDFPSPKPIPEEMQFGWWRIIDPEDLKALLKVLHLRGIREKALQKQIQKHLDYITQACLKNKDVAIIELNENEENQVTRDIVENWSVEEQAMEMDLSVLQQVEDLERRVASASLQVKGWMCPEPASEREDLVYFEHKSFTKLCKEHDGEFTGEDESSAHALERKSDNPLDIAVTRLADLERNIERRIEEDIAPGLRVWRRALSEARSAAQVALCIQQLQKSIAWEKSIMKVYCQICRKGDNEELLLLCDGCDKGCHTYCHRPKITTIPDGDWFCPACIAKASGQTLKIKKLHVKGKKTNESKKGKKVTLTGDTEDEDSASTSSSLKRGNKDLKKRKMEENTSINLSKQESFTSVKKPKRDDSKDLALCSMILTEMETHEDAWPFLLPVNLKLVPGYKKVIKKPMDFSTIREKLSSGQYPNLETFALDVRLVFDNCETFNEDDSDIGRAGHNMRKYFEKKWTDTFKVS
#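 BAZ2B (50 nM) with biotin-H3(5-23)K14Ac peptide (50 nM) in PBS pH 7.4, 0.01% Tween-20, preformed 30 min, then compound 30 min at room temperature; top concentration 110uM. AlphaScreen streptavidin donor/nickel chelate acceptor beads (10 ug/mL final), 20 min dark, signal read.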
# Six1-Eya2 blk = inhibitors of human Six1/Eya2 interaction. Q15475+O00167. AlphaScreen GST-Six1/His-Eya2 binding, biochemical; hits give low values. activity change, % (no concentration beside the values). 360,000 compounds, 0.56% hits. AID 651725; in the data active = activity change below about -65%; inconclusive = mostly about -30% to -63%; also: % is scaled to controls: 0 for no effect and ±100 for the full control effect
#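 AlphaScreen luminescence read after one hour at 37 °C in darkness. Pin-transferred compounds met GST-Six1 and His-Eya2 protein (5X stock 250 nM/500 nM) plus glutathione donor and Ni-chelate acceptor beads (5X, 50 ug/mL).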
# * hit, by the source's call; ? = inconclusive; nt = no result given; ! = not active in a repeat; [ ] = remark or other dose. Unless noted, calls follow the shape of the dose curve; as a rule, active = well fitted inhibition curve with a large enough effect; inconclusive = small, poorly fitted or top-dose-only effect; inactive = no such curve, though single readings can be large or run the other way.
SMILES,JMJD2A Tudor,G9a inh,HP1b chromo inh,CtBP-E1A blk,BAZ2B block,Six1-Eya2 blk
CSc1ccc(/C=N/n2c(C3CCCCC3)n[nH]c2=S)cc1,?,11µM*,?,-9,?,-10
Cc1c(C(=O)N2CCC(C(=O)Nc3ccc(F)cc3)CC2)sc2nc[nH]c(=O)c12,-12%,19%[59 µM],20%[57 µM],nt,5%,nt
Cc1ccc(-n2nc(C(=O)N3CCN(c4ccccc4F)CC3)c3c4ccccc4n(C)c3c2=O)cc1,-3%,-1%[59 µM],33%,nt,nt,nt
CCCn1c(O)c(N=Nc2ccc3ccccc3n2)c2ccccc21,-5%,32%[59 µM],40%,-2,6%,2
COc1cc(OC)cc(-c2nc3ccccc3c(=O)n2OC(=O)c2ccc(Br)cc2)c1,20µM*,?,8%,-1,?,3
CN(CC(=O)Nc1cccc(F)c1)C(=O)c1cc([N+](=O)[O-])ccc1N1CCCCC1,-30%,?,-2%,-1,?,-10
Cc1cc(C)nc(SCC(=O)c2ccc([N+](=O)[O-])cc2)n1,79µM*,?,-33%,-10,-36%,-3
Cc1nn(-c2ccccc2)c2c1C(c1ccco1)C(C#N)=C(N)O2 (configuration not stated),63µM*,40µM*,-39%,-21,40µM*,-4
CC1CCCCN1CC(=O)Nc1ccc(N2CCCCCC2)cc1 (configuration not stated),1.4µM*,3.2µM*,22µM*,-14,11µM*,?
CCN(CCCNC(=O)CNC(=O)Cn1cnc2ccccc2c1=O)c1ccccc1,-17%,2.2µM*,12%,-11,-7%,-7
c1coc(CN2CCN(C(c3cccs3)c3nnnn3C3CCCC3)CC2)c1 (configuration not stated),?,50µM*,17%,-5,?,-14
N#C/C(=C/c1ccc(N2CCOCC2)o1)c1ccc(Cl)cc1,56µM*,?,-26%,-1,45µM*,-9
CN(C)CCNC(=O)c1scc2c1CCCC2,89µM*,nt,25%,1,?,0
Cc1nn(-c2ccccc2)c(Cl)c1C1C(C#N)=C(N)OC2=C1C(=O)CC(C)(C)C2 (configuration not stated),-15%,16%[59 µM],4%,2,3%,-1
COc1ccc(CNC(=O)C(C)Sc2nc3ccccc3c(=O)n2CC2CCCO2)cc1 (configuration not stated),0%,11%[12.7 µM],27%,-2,4%,5
COc1ccc(OC)c(-c2cc(C(=O)N3CCN(c4ncccn4)CC3)c3ccccc3n2)c1,-4%,?,11%,?,3%,?
O=[N+]([O-])c1cccc(C(=Nc2ccccc2)NO)c1,-20%,?,12%,-3,-17%,-10
COc1ccc2c(Sc3ccccc3)c(C(=O)NCCN(C)C)[nH]c2c1,-31%,?,4%,nt,-16%,nt
CCOc1cc(CNc2ccc3[nH]c(=O)[nH]c3c2)ccc1OCC(=O)NC(C)(C)C,-31%,5µM*,-11%,0,-5%,-5
Cc1nnc2sc(-c3ccc(-c4ccc(Cl)c(C(F)(F)F)c4)o3)nn12,?,50µM*,14%,0,9%,-1
CC(C)COc1ccc(C(=O)Nc2onc3c2CCCC3)cc1,-12%,?,71%,nt,34%,nt
O=C(OCc1cccc([N+](=O)[O-])c1)c1cc(=O)[nH]c2ccccc12,nt,33%,nt,nt,-14%,nt
CCN1C(=O)/C(=C/C=C2/Sc3ccccc3N2CCO)SC1=S,-18%,45µM*,-21%,-26,-33%,-5
CCOC(=O)c1c(C)[nH]c(C)c1S(=O)(=O)NCC(=O)Nc1cccc(C(F)(F)F)c1,-30%,7%[59 µM],-12%,nt,-1%,nt
COc1cc(C(=O)NC(c2ccccc2)c2ccccc2)cc(OC)c1OC,0%,45%,36%,1,-5%,1
COc1cccc(N2CCN(C(=O)CCCn3c(=O)[nH]c4ccc(Br)cc4c3=O)CC2)c1,?,?,-16%,nt,-32%,nt
CC1Sc2ccc(S(=O)(=O)CCC(=O)NCc3cccs3)cc2NC1=O (configuration not stated),-26%,-3%,35%,1,-4%,2
COc1cc(C(=O)Nc2cccc(-c3nnc(-c4ccco4)o3)c2)ccc1OC(C)=O,-16%,13%[59 µM],4%,?,-8%,-86*
Cc1ccc(C)c(Oc2cc(NN3CCCCC3)c([N+](=O)[O-])cc2[N+](=O)[O-])c1,?,7.9µM*,-12%,-1,?,-1
